In the library only some 8.9% were active in any assay of this set; here they are far more common.
ALDH1A1 block: ALDH1A1 (human) enzyme inhibition; P00352; actives 7.3% (n = 220,000); Potency, µM (top dose mostly 75.3 µM), without a hit: at the highest dose activity, negative = inhibition, hits mostly inhibitors; Purified ALDH1A1, NADH fluorescence, propionaldehyde substrate; active = well fitted inhibition curve with a large enough effect, not every such curve was filed as active; inconclusive = small, poorly fitted or top-dose-only effect, or another doubt; inactive = no such curve, though single readings can be large or run the other way;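 also: potency is read from the fitted curve at half-maximal effect; plate controls were no enzyme wells and a reference inhibitor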
HPGD block: inhibitors of human 15-hydroxyprostaglandin dehydrogenase (HPGD); P15428; purified HPGD, NADH fluorescence kinetic, PGE2 substrate; Potency, µM, for inactives: at the top dose activity change, negative = inhibition, most hits filed as inhibitors; actives 4.3% (n = 150,000); AID 894; active = well fitted inhibition curve with a large enough effect, not every such curve was filed as active; inconclusive = small, poorly fitted or top-dose-only effect, or another doubt; inactive = no such curve, though single readings can be large or run the other way; also: potency is read from the fitted curve at half-maximal effect
Target sequence (P15428 whole entry, looked up): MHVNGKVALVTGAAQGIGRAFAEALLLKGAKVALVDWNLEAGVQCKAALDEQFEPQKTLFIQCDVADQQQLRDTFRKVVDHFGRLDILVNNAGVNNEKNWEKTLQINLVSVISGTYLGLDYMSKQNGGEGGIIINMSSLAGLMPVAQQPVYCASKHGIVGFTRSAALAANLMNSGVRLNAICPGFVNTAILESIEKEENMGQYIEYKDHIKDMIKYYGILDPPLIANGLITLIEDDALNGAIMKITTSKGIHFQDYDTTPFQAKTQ
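NADH formation kinetics: reaction with 30 uM PGE2 and 1 mM NAD+ (final), 20 nM enzyme, Tris-HCl pH 8 with Tween 20, after 15 min compound preincubation at room temperature. Fluorescence change, last versus first of five reads.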
IMPase inh: cell-permeable inhibitors of inositol monophosphatase (IMPase); inhibition (IP1 accumulation), % at 46.1 µM; CHO-M1 cells, IP1 accumulation, HTRF TR-FRET ratio; P97697; AID 901; 120,000 tested, under 10 active; active = well fitted curve in the direction sought with a large enough effect in the signal ratio, not every such curve was filed as active; inconclusive = small, poorly fitted or top-dose-only effect, or a change in a side signal; inactive = no such curve, though single readings can be large or run the other way; the % refers to the signal ratio;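 also: cells stimulated with carbachol in lithium chloride buffer; plate controls were DMSO basal wells for no effect and reference inhibitor wells for full effect; higher means more IMPase inhibition seen as more IP1 and lower FRET ratio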
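CHO-M1 cells (CHO stably expressing M1 receptor), compound up to 46 uM final, stimulated with carbachol (50 uM as added) in buffer with 50mM LiCl, pH 7.4, 30 min at 37C. Cytosolic IP1 read by TR-FRET; AC50 from Hill fits.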
ALOX12 inhib: blocks human 12-lipoxygenase activity; purified 12-hLO, xylenol orange hydroperoxide absorbance; Potency, µM (top dose mostly 57.1 µM), for the others: at the highest dose activity change, negative = inhibition, usual class: inhibitors; actives 0.12% (n = 150,000); AID 1452; also: potency is read from the fitted curve at half-maximal effect; nearly all actives have a fitted effect of over 55% in size
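150 nM 12hLO, 25 mM Hepes pH 7.0 + 0.01% Triton X-100; cpd preinc 15 min RT; 40 uM arachidonic acid, 30 min RT; Fe-XO 30 min; A573/A405 ratio as read-out.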
IMPase Li inh: cell-permeable IMPase inhibitors with lithium potentiation | CHO-M1 cells, IP1 TR-FRET (IP-One), carbachol + lithium | Potency, µM (top dose mostly 59.4 µM), for the others: top-dose activity, negative = IMPase inhibition, actives largely listed as inhibitors | actives 0.35% (n = 210,000) | AID 1457;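 also: IP1 builds up when IMPase is blocked and the TR-FRET signal falls; potency is read from the fitted curve at half-maximal effect; plate controls were basal vehicle for no effect and high inhibitor control for full effect; nearly all actives have a fitted effect of over 50% in size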
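CHO cells stably expressing M1 receptor (2000/well) were cultured 16–30 h, then exposed to compounds with a small lithium addition for 30 min at 37C. IP1 was measured by TR-FRET competition; AC50 from Hill fits.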
NPSR antag: antagonists of human neuropeptide S receptor cAMP signaling; Q6W5P4; CHO-NPSR cells, cAMP TR-FRET, antagonist mode; Potency, µM (doses to about 38.3 µM), inactives show at the highest dose activity change, negative = inhibition, usual class: inhibitors; actives 1% (n = 220,000); also: potency is read from the fitted curve at half-maximal effect; nearly all actives have a fitted effect of over 50% in size
Target sequence (Q6W5P4 whole entry, looked up): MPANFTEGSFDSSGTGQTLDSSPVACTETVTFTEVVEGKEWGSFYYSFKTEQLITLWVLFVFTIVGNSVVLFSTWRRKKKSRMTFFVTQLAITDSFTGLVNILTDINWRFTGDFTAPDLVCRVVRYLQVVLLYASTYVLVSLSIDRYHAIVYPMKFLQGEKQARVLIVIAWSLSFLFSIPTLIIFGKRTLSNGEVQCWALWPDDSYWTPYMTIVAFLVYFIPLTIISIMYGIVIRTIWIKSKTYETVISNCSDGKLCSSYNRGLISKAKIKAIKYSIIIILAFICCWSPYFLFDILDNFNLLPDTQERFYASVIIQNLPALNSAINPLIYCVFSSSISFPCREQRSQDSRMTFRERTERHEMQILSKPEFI
Numbers without * were called inactive; [ ] = dose if it differs, or a comment. Unless noted, calls follow the shape of the dose curve; as a rule, active = well fitted curve in the direction sought with a large enough effect; inconclusive = small, poorly fitted or top-dose-only effect, or another doubt; inactive = no such curve, though single readings can be large; an effect the other way counts as inactive or inconclusive. Unless noted, % is scaled to controls: 0 for no effect and ±100 for the full control effect.

`CCCCn1c(-c2cc(Cl)ccc2OC)n[nH]c1=S` gave ALDH1A1 block inconclusive, HPGD block 28.2µM*, IMPase inh -11.3, ALOX12 inhib -20.7%, IMPase Li inh -8.9%[38.3 µM] and NPSR antag -13.5%[46.1 µM].
Screening COc1ccc(OC)c(C2C3=C(N=C4SCC(=O)N42)c2ccccc2CC3)c1 (centres undefined) returned ALDH1A1 block inconclusive, HPGD block 22.4µM*, IMPase inh 4.3, ALOX12 inhib -22.5%, IMPase Li inh 22.3%[38.3 µM] and NPSR antag inconclusive.
Screening CC(C)c1ccc(OCc2nc(-c3ccccn3)no2)c(Br)c1 returned ALDH1A1 block -8.7%, HPGD block inconclusive, IMPase inh 2.7, ALOX12 inhib -9.4%, IMPase Li inh 9.4%[38.3 µM] and NPSR antag -10.0%[46.1 µM].
`COc1ccccc1NC=C1C(=O)OC(C)(C)OC1=O` gave ALDH1A1 block 0.355µM*, HPGD block -15.3%, IMPase inh 3.5, ALOX12 inhib 1.2%, IMPase Li inh -8.2%[38.3 µM] and NPSR antag -19.6%[46.1 µM].
`Cc1ccc(Cn2ccsc2=NC(=O)CCl)cc1` gave ALDH1A1 block 10µM*, IMPase Li inh -0.4% and NPSR antag -9.5%.
Screening Cc1nc2ccccc2c(=O)n1NC(=O)c1ccc(F)cc1Cl returned ALDH1A1 block 9.7%, HPGD block -7.2%, IMPase inh 12.7, ALOX12 inhib 0.9%, IMPase Li inh 20.2%[38.3 µM] and NPSR antag -13.4%[46.1 µM].
`CCOc1ccc(CCN2C(=O)C3C4C=CC(C4)C3C2=O)cc1OCC` (centres undefined) gave ALDH1A1 block 3.55µM*, HPGD block -12.4%, IMPase inh 16.1, ALOX12 inhib 3.4%, IMPase Li inh 31.5%[38.3 µM] and NPSR antag -9.0%[46.1 µM].
Screening O=C(CSc1nc2ccsc2c(=O)n1CC1CCC(C(=O)O)CC1)c1ccc(Cl)cc1 (centres undefined) returned ALDH1A1 block 2.4%, IMPase Li inh 0.0% and NPSR antag -49.6%.
For O=C(CN1CCOCC1)c1c[nH]c2ccccc12 the results were ALDH1A1 block -5.3%, HPGD block 0.3%, IMPase inh 4.5, ALOX12 inhib 5.7%, IMPase Li inh -8.6%[38.3 µM] and NPSR antag 6.4%[46.1 µM].
`COC(=O)c1ccc(N2CCN(C(C)=O)CC2)c(NC(=O)c2cccnc2)c1` gave ALDH1A1 block inconclusive, IMPase Li inh 1.7% and NPSR antag 12.8%.
For O=C(O)CC/C(=N\Nc1ccc([N+](=O)[O-])cc1)c1ccccc1 the results were ALDH1A1 block inconclusive and NPSR antag 56.1%.
O=C(/C=C/c1cccc([N+](=O)[O-])c1)c1ccccc1 was read as ALDH1A1 block -3.7%, HPGD block -6.6%, ALOX12 inhib 5.0% and IMPase Li inh -0.3%.
`COc1ccc(C2C(C(=O)c3ccccc3)N3c4ccccc4C=CC3C2[N+](=O)[O-])cc1` (centres undefined) gave ALDH1A1 block 25.1µM*, IMPase Li inh 13.3% and NPSR antag inconclusive.
Screening O=C(C1CCN(Cc2ccccc2)CC1)N1CCN(C/C=C/c2ccccc2)CC1 returned ALDH1A1 block -9.9%, HPGD block -3.8%, ALOX12 inhib 0.1%, IMPase Li inh -2.0% and NPSR antag 12.0%.
Screening Cc1cccc(NC(=O)c2cccc3c2-c2ccccc2C3=O)n1 returned ALDH1A1 block 0.2%, IMPase Li inh 0.0% and NPSR antag -15.5%.
CCCCC(=O)N/N=C/c1ccc(N2CCOCC2)c([N+](=O)[O-])c1 was read as ALDH1A1 block 11.2µM*, HPGD block 3.2%, ALOX12 inhib -2.3%, IMPase Li inh -0.7% and NPSR antag -0.2%.
Screening CN(C)c1ccc(/C=N/O)cc1 returned ALDH1A1 block -1.2%, IMPase Li inh 15.9% and NPSR antag -3.5%.
For Cc1ccc(C(=O)c2no[n+]([O-])c2C(=O)c2ccc(C)cc2)cc1 the results were ALDH1A1 block 0.501µM*, HPGD block 20µM*, ALOX12 inhib 0.4%, IMPase Li inh 2.5% and NPSR antag -17.0%.
CCOC(=O)CSCC(NC(=O)OC(C)(C)C)C(=O)OCC (centres undefined) was read as ALDH1A1 block 3.8%, HPGD block -5.4%, IMPase inh -0.4, ALOX12 inhib -3.2%, IMPase Li inh 4.4%[38.3 µM] and NPSR antag -7.7%[46.1 µM].
CC(=NCCCNC1CCCCC1)C1=C(O)CC(C)(C)CC1=O was read as ALDH1A1 block 28.2µM*, HPGD block -4.0%, IMPase inh 21.8, ALOX12 inhib -1.6%, IMPase Li inh 38.3%[38.3 µM] and NPSR antag 4.8%[46.1 µM].
For Cc1cc(C(=O)COc2ccccc2[N+](=O)[O-])c(C)n1C1CC1 the results were ALDH1A1 block 31.6µM*, IMPase Li inh 24.8% and NPSR antag -24.3%.
N#CCC(=O)NNC(=S)Nc1ccccc1C(F)(F)F was read as ALDH1A1 block 17.8µM*, IMPase Li inh 3.8% and NPSR antag 1.1%.
COc1ccc(Cl)cc1-c1n[nH]c(=S)o1 was read as ALDH1A1 block inconclusive, HPGD block inconclusive, IMPase inh inconclusive, ALOX12 inhib 0.0%, IMPase Li inh 6.31µM* and NPSR antag 6.31µM*.
Screening CCOC(=O)c1c(/N=C/c2cc([N+](=O)[O-])ccc2O)sc(C)c1C returned ALDH1A1 block 20µM*, HPGD block -11.3%, ALOX12 inhib -21.1%, IMPase Li inh -3.7% and NPSR antag 9.4%.
`Cc1ccc(CNC(=O)CCCC(=O)Nc2cc(C)on2)cc1` gave ALDH1A1 block -2.9%, IMPase Li inh 1.3% and NPSR antag -1.3%.
CCOc1ccc(C(=O)C2CCN(CC(=O)Nc3ccccc3N3CCOCC3)CC2)cc1 was read as ALDH1A1 block 25.1µM*, HPGD block -24.9%, IMPase inh 14.7, ALOX12 inhib -1.4%, IMPase Li inh 5.6%[38.3 µM] and NPSR antag -16.6%[46.1 µM].
`CC(=O)c1cccc(Nc2cc(C)nc3ccc(C)cc23)c1` gave NPSR antag -3.6%.
O=C(COC(=O)Cc1ccc(-c2ccccc2)cc1)NCc1ccc(F)cc1 was read as ALDH1A1 block -4.8%, HPGD block -2.6%, ALOX12 inhib -2.0%, IMPase Li inh 3.5% and NPSR antag -4.7%.

Screening results: PubChem, National Center for Advancing Translational Sciences (NCATS)
